The values below come from PubChem BioAssay (NCI).

Structures are written as SMILES. This is part of a sample that, as a whole, favours compounds with a hit. Of some 83,000 tested, about 20% had one in any assay.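 How to read the values: 0–100, growth inhibition (40 = 60% inhibited); 0, no net growth; -100 to 0, cell death (-40 = 40% of starting cells died; -100 = all dead).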 Values without a mark were called inactive. The source made the active and inactive calls. How the source made its calls: active means growth percent below 10; inactive means the rest.

What all share (test): NCI-60 one-dose screen, 48 h (100 = growth as untreated, 0 = no growth, -100 = all killed)
Settings in all cases: 10 µM unless noted

Assay [1] has as its system HCT-15 colon.
Assay [2] deals with HT29 colon.
Assay [3] has as its system SNB-75 CNS.
Assay [4] relates to SNB-19 CNS.
Assay [5] concerns U251 CNS.
Assay [6] has as its system PC-3 prostate.
Assay [7] concerns SK-MEL-5 melanoma.
The test system of assay [8] is UACC-62 melanoma.
For assay [9], the system named is LOX IMVI melanoma.
For assay [10], the system named is SK-MEL-28 melanoma.
The subject of assay [11] is EKVX NSCLC.
For assay [12], the system named is SN12C renal.
The subject of assay [13] is UO-31 renal.
Assay [14] deals with TK-10 renal.
For assay [15], the system named is ACHN renal.
Assay [16] has as its system CAKI-1 renal.
Assay [17] deals with A498 renal.
For assay [18], the system named is CCRF-CEM leukemia.
Assay [19] concerns MOLT-4 leukemia.

As for `CN1CCN(CCCOc2ccc3nc(Nc4cc(Cl)cc(Cl)c4)ccc3c2)CC1`, the growth was -87.6% (active) in assay [1]; -94.4% (active) in assay [2]; -94.5% (active) in [3]; -76.2% (active) in assay [4]; -87.5% (active) in assay [5]; -57.8% (active) in [6]. Also, the growth was -94.9% (active) in [7]; -81.5% (active) in assay [8]; -94.4% (active) in assay [9]; -87.2% (active) in assay [10]; -21.5% (active) in [11]; -17.7% (active) in assay [12]. The growth in assay [13] was -87.6% (active); in [14], -79.7% (active); in assay [15], -98.8% (active); in assay [16], -32.6% (active); in assay [17] it was -18.6% (active); in [18] it was -52.5% (active). Besides, the growth in assay [19] was -67.8% (active).

With `CCNCCNc1cc(-c2cccc(C(F)(F)F)c2)c(C#N)c2nc3ccccc3n12`, the growth in assay [1] is -91.4% (active); in [2] it was -82.5% (active); in [3] it was -89.3% (active); in [4], -20.3% (active); in assay [5] it was -88.7% (active); in [6] it was -59% (active). Moreover, the growth in assay [7] is -96.1% (active); in assay [8] it was -68.6% (active); in assay [9], -85.7% (active); in [10], -81.9% (active); in assay [11], -89.5% (active); in assay [13] it was -81.8% (active). Besides, the growth in assay [14] was -92.9% (active); in [15] it was -100% (active); in assay [16], -70.8% (active); in [17], 81.4%; in assay [18], -12.3% (active); in assay [19] it was -33.2% (active).

For the compound `CCNCCNc1cc(-c2ccc(Cl)cc2)c(C#N)c2nc3ccccc3n12`, the growth in assay [1] is -78.5% (active); in assay [2], -32.2% (active); in assay [3], -76.6% (active); in [4] it was 36%; in assay [5], -53.2% (active); in [6] it was 27.2%. The growth was -99.4% (active) in [7]; -82.7% (active) in assay [8]; -77.4% (active) in assay [9]; -90.2% (active) in assay [10]; 11.2% in [11]; 44.9% in [12]. In addition, the growth in [13] was -95.2% (active); in assay [14] it was -20.3% (active); in assay [15] it was -60% (active); in [16], 39.5%; in assay [17] it was 2.87% (active); in [18], -21.3% (active). For the same compound, the growth in assay [19] was -28.7% (active).

`COc1ccc(O)c(-c2cc(-c3ccccc3)c(C#N)c(=O)[nH]2)c1`: the growth in assay [1] is 100%; in assay [2], 118%; in assay [3], 93.8%; in [4], 103%; in assay [5], 73.4%; in [6], 78.3%. In addition, the growth in assay [7] is 73.7%; in assay [8], 86.1%; in assay [9], 64.3%; in [10], 113%; in assay [11] it was 104%; in [12], 85.1%. Moreover, the growth in assay [13] is 68.2%; in assay [14], 88.2%; in assay [15], 106%; in [16], 95.1%; in [17] it was 65.9%; in [18] it was 91.7%. Besides, the growth in [19] was 102%.

`CN(C)c1ccc(/C=C2\C=C(c3ccccc3)N(CCc3ccccc3)C2=O)cc1`: the growth is 83.2% in assay [1]; 77.8% in [2]; -29.1% (active) in assay [3]; 46.6% in assay [4]; 33.2% in assay [5]; 52.3% in assay [6]. Also, the growth in [7] is 82.7%; in [8], 67.3%; in assay [9] it was 48.9%; in assay [10], 89.8%; in [11], 46.9%; in [12], 89.8%. In addition, the growth in assay [13] is 61%; in assay [14], 88.7%; in assay [15] it was 57.6%; in [16] it was 76.9%; in assay [17], 72.8%; in [18], 102%. For the same compound, in [19], the growth was 86.5%.

`C=C(C=O)[C@@H]1CC=C(C=O)CC1`: the growth in [1] is -12% (active); in assay [2], 13.2%; in [3], 32.9%; in assay [4], 55%; in assay [5], -8.31% (active); in assay [6], 15.3%. In addition, the growth was -41.1% (active) in [7]; -21.6% (active) in assay [8]; -0.188% (active) in assay [9]; -43.3% (active) in assay [10]; 2.06% (active) in assay [11]; -14.1% (active) in assay [12]. Moreover, the growth is -41.7% (active) in assay [13]; -42.2% (active) in assay [14]; -54.9% (active) in [15]; -31.7% (active) in assay [16]; 81.7% in assay [17]; -52.7% (active) in [18]. Further, in assay [19], the growth was -40.8% (active).

Consider `CN(C)c1ccc2cc(-c3ccccc3F)c(N)nc2c1`, for which the growth in assay [1] is 37.4%; in [2], 1.79% (active); in [3] it was 11.3%; in assay [4], 55.1%; in assay [5], 16.8%; in [6] it was 31.6%. Also, the growth is -18.8% (active) in assay [7]; 40.2% in assay [8]; 33.4% in assay [9]; 58% in [10]; 31.1% in [11]; 54.9% in assay [12]. Besides, the growth is 34% in assay [13]; 34.6% in assay [14]; 41.2% in assay [15]; 37.5% in assay [16]; -7.09% (active) in assay [17]; 45.7% in assay [18]. Also, in [19], the growth was 35.1%.

For `CNC(=O)c1cc(Oc2ccc3nc(Nc4cc(Cl)cc(Cl)c4)ccc3c2)ccn1`, the growth in assay [1] is 41.4%; in assay [2], 15.3%; in assay [3] it was 70.2%; in [4], 75.2%; in assay [5] it was 58.2%; in assay [6], 40.3%. For the same compound, the growth in [7] was 51.8%; in assay [8] it was 44.7%; in [9], 45.9%; in [10], 61.4%; in [11], 53.1%; in [12], 78.9%. Moreover, the growth in [13] was 58.9%; in [14], 74.3%; in assay [15], 62.6%; in assay [16] it was 84.1%; in assay [17], 35.2%; in assay [18] it was 81.1%. Further, the growth in [19] is 33.7%.
